Drawing on PubChem BioAssay (EPA / NIEHS), this text covers outcome and AC50 for 40 compounds.

Calls of active or inactive are those of the source. How the source made its calls: active means hit-call score of the fitted dose curve at least 0.9, where 1 is the maximum; inactive means score below 0.9.

The nature of the assay: APR_HepG2_CellLoss_24hr: Apredica 24-hour HepG2 Assay for Cell Loss (AID 2282908).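 On AC50: fit in both directions so a hit may be cell loss or gain.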 Conditions: high-content imaging. As for the experimental part: APR_HepG2_24hr is a cell-based, multiplexed-readout assay that uses HepG2, a human liver cell line, with measurements taken at 24 hours after chemical dosing in a 384-well plate.APR_HepG2_CellLoss_24hr is one of 10 assay component(s) measured or calculated from the APR_HepG2_24hr assay. It is designed to make measurements of cell number, a form of viability reporter, as detected with fluorescence intensity signals by HCS Fluorescent Imaging technology.Data from the assay component APR_HepG2_CellLoss_24hr was analyzed into 1 assay endpoint. This assay endpoint, APR_HepG2_CellLoss_24hr, was analyzed with bidirectional fitting relative to DMSO as the negative control and baseline of activity. Using a type of viability reporter, measures of all nuclear dna for gain or loss-of-signal activity can be used to understand the viability at the cellular-level. Furthermore, this assay endpoint can be referred to as a secondary readout, because this assay has produced multiple assay endpoints where this one serves a viability function. To generalize the intended target to other relatable targets, this assay endpoint is annotated to the cell cycle intended target family, where the subfamily is proliferation.
Cells were treated with dimethyl sulfoxide (DMSO) as a solvent control at a final concentration of 0.5% v/v or with compounds in DMSO with a resulting final DMSO concentration of 0.5% v/v. Compound treatment was done at concentrations of 0.39, 0.78, 1.56, 3.12, 6.24, 12.5, 25, 50, 100, and 200 uM in duplicate on each plate. Cells were treated with compounds for 1, 24, or 72 hr. Carbonyl […] m-chloro-phenylhydrazone (CCCP) and taxol were used as positive controls for mitochondrial function and cytoskeletal stability, respectively; DMSO served as the negative control for this experiment. Cells were fixed by the direct addition of 50 uL formaldehyde in Hank's Balanced Salt Solution (HBSS) to a final concentration of 3.7%. After incubation in the fixation medium for 30 min at room temperature (293-298 K), cells were rinsed twice with HBSS and treated with cell permeabilization buffer (16 uL of 0.5% Triton X-100) for 10 min at room temperature (293-298 K) before labeling. For mitochondrial membrane potential and mitochondrial measurements, pre-fixed cells were incubated with 50 uL of MitoTracker Red CMXRos (Invitrogen) at a concentration of 250 nM for 30 min before fixation. In the remaining cases, post-fixed cells were labeled by incubation with a multiplexed mixture of primary antibodies in HBSS for 60 min at room temperature (293-298 K) to detect immunoreactivity of c-Jun (1:500), phospho-histone H3 (1:100), phospho-histone H2A.x (1:200), p53 (1:400), alpha-tubulin (1:200) and Hoechst 33342 (2 ug/mL). Cells were labeled for multiplexed imaging on two separate plates: a) Hoechst 33342, MitoTracker Red, phospho-histone H3, and alpha-tubulin, and b) Hoechst 33342, phospho-histone H2A.x, and c-Jun. A final rinse with HBSS (50 uL) was performed before analysis. The primary and secondary antibodies for the proteins were phospho-histone H3 (rabbit anti-phospho-histone H3 and FITC-donkey anti-rabbit IgG), phospho-histone H2A.x (mouse anti-phospho-histone H2A.x and FITC-donkey anti-mouse IgG), c-Jun (rabbit anti-phospho-c-Jun and Cy3-donkey anti-rabbit IgG), p53 (sheep anti-p53 and Cy5-donkey anti-sheep IgG), alpha-tubulin (mouse anti-alpha-tubulin and Cy5-donkey anti-mouse IgG). These antibodies are available as the CellCiphr HepG2 assay kit (Millipore).Digital images of each well were captured using a Cellomics ArrayScan VTI (Thermo Scientific Cellomics) (0.8 NA objective, 0.63x optical coupler, and XF-93 filter set) at 20x magnification. The images were acquired using the autofocus feature of the ArrayScan instrument, which entails the following steps. First, the camera focuses on channel 1 (Hoechst 33342), where nuclei are identified. Second, a Z offset of 1 um is used for capturing mitochondria (MitoTracker Red). […]
For `CC1(C)NC(=O)NC1=O`, the compound was classed as inactive.
Consider `NCC1(Cc2noc(=O)[nH]2)CCCCC1`, for which the result was inactive.
As for `CCCCCCCCCCCCCO`, the AC50 (usually the concentration at which the activity in the assay is half-maximal) is 138 µM (active).
For `COc1cccc2c1C(=O)c1c(O)c3c(c(O)c1C2=O)C[C@@](O)(C(=O)CO)C[C@@H]3O[C@H]1C[C@H](N)[C@H](O)[C@H](C)O1`, the compound was called inactive.
For `CCCc1cc(=O)[nH]c(=S)[nH]1`, the result was inactive.
Turning to `CC(=O)OCCOCCOCCOC(C)=O`, the result was inactive.
Turning to `NS(=O)(=O)c1cc2c(cc1Cl)NCNS2(=O)=O`, the outcome was inactive.
In the case of `O=c1c(O)c(-c2ccc(O)c(O)c2)oc2cc(O)cc(O)c12`, the outcome was inactive.
For `CCCCCCOCCO`, the result was inactive.
For `Nc1ccc(S(=O)(=O)c2ccc(N)cc2)cc1`, the compound was called inactive.
In the case of `CCOc1ccc2c(c1)C(C)=CC(C)(C)N2`, the compound was classed as inactive.
As for `Cc1c(C(=O)O)c(O)cc2c1C(=O)c1c(O)c([C@@H]3O[C@H](CO)[C@@H](O)[C@H](O)[C@H]3O)c(O)c(O)c1C2=O`, the result was inactive.
`O=C(O)CCCCC(=O)O`: the compound was called inactive.
Consider `CN1CCN(Cc2cc(-c3ccc4[nH]c(=O)oc4c3)co2)[C@@H](c2ccc(F)cc2)C1`, for which the half-maximal activity concentration (AC50) was 89.7 µM (active).
As to `CCNc1cccc(C)c1`, the result was inactive.
In the case of `COc1ccc2c(c1)c(CC(=O)O)c(C)n2C(=O)c1ccc(Cl)cc1`, the call was inactive.
In the case of `Cc1nc(-c2ccc3c(c2)CCN(CCC2CCC(NC(=O)/C=C/c4ccc(F)cc4)CC2)CC3)no1` (stereo not given), the outcome was inactive.
Consider `Cc1ccc2ncccc2c1`, for which the outcome was inactive.
Turning to `Cc1cc(=O)[nH]c(=S)[nH]1`, the call was inactive.
Regarding `CC(CO)OC(C)CO` (stereo not given) (tested in a mixture with another compound), the call was inactive.
On the same count and under the same terms, the result for `O=C(O)Cc1ccccc1Nc1c(Cl)cccc1Cl` reads “inactive”; that for `CC=Cc1ccc(O)c(OC)c1`, “inactive”.
As to `CCCCCCCCCCO`, the result was inactive.
On the same count and under the same terms, in the case of `FC(F)(F)C(F)(F)C(F)(F)C(F)(F)C(F)(F)C(F)(F)CCI` it was “inactive”; in that of `CC(=O)OC/C=C(\C)CCC=C(C)C`, “inactive”.
With `CNC(=O)[C@H]1O[C@@H](n2cnc3c(NCc4cc(Cl)ccc4OCc4cc(C)no4)ncnc32)[C@H](O)[C@@H]1N`, the call was inactive.
Consider `Oc1ccc2c(c1)OC[C@@H](N1CCC(O)(c3ccc(F)cc3)CC1)[C@H]2O`, for which the outcome was inactive.
`CCc1c(C(=O)NN2CCCCC2)nn(-c2ccc(Cl)cc2Cl)c1-c1ccc(Br)cc1`: the AC50 is 21.5 µM (active).
In the case of `CCCCCC(=O)O`, the compound was classed as inactive.
Turning to `COc1cc(S(=O)(=O)O)c(C)cc1N=Nc1c(O)ccc2cc(S(=O)(=O)O)ccc12`, the call was inactive.
On to `CCOC(=O)C(C)(C)Oc1ccc(Cl)cc1`, for which the AC50 is 115 µM (active).
With `CCCCC(CC)COC(=O)CC(C(=O)OCC(CC)CCCC)S(=O)(=O)O` (stereo not given), the AC50 was 126 µM (active).
With `CCCCCCCCCCCCCCCCCC(=O)O`, the outcome was inactive.
On to `CCCCCCCCCCCC(=O)OC`, for which the outcome was inactive.
`Cc1ccc(C)c(O)c1C`: the outcome was inactive.
On to `C=CCc1ccc(O)c(OC)c1`, for which the result was inactive.
The same measure, in the same setting: in the case of `CCCCCCC(=O)OCC` it was “inactive”.
Turning to `CN1CCCC1=O`, the outcome was inactive.
As for `Nc1ccc2c(c1)C(=O)c1ccccc1C2=O`, the outcome was inactive.
Regarding `C=CCOC(=O)c1ccccc1C(=O)OCC=C`, the outcome was inactive.
